The record followed here is PubChem BioAssay AID1794844 (National Center for Advancing Translational Sciences (NCATS), 2023).

The campaign covered roughly 2,800 compounds. Fewer than 10 were called active. Inconclusive results (about 7%) are left out. Calls follow the shape of the dose curve; as a rule, active = well fitted inhibition curve with a large enough effect; inconclusive = small, poorly fitted or top-dose-only effect; inactive = no such curve, though single readings can be large or run the other way. Only a sample is shown. Entries that show only a call come without a potency.
Potency is read from the fitted curve at half-maximal effect.

For this experiment, the target named is Metallo-beta-lactamase type 2 (Klebsiella pneumoniae) (UniProt C7C422). The experiment in a line: qHTS to identify inhibitors of the New Delhi Metallo-beta-lactamase (NDM): Nitrocefin screen against the machine-based learning selections. To be noted: NDM-1 enzyme, nitrocefin hydrolysis, absorbance 485 nm; series mostly up to 38.4 µM. The text has this: Assay Submitter (PI): James Inglese Ph.D., Patricia Dranchak Ph.D., Mahesh Aitha Ph.D. Assay Development and Screening Technology Laboratory (ADST) National Center for Advancing Translational Sciences (NCATS), Rockville, MD National Institute of Health (NIH), Bethesda, Maryland The metallo-beta-lactamases (MBL) are a main antibiotic resistance mechanism evolved by bacteria. There is an urgent clinical need for MBL inhibitors to mitigate this growing threat. To support a machine-based learning study, qHTS has been used to experimentally test inhibitors identified by prediction tools.
Metallo-beta-lactamase type 2 (Klebsiella pneumoniae), sequence (C7C422 whole entry, looked up): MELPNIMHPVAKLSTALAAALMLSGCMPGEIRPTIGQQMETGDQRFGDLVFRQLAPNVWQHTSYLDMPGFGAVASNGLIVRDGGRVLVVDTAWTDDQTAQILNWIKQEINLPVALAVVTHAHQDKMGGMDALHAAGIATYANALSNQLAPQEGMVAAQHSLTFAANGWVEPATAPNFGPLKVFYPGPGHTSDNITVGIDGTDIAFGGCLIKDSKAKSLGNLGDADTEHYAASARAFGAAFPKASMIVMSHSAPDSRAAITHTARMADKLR
PROTOCOL TABLE (as described by Inglese et al., 2007) SEQUENCE No. (e.g., 1, 2, 3, etc.); […] (e.g., enzyme, Incubation, Reagent, etc.); VALUE; DESCRIPTION Primary Screen 1; NDM-1; 4 uL of 3 nM enzyme [2 nM final] in 50 mM HEPES (pH 7.0), 1 uM […], 0.01% Tween20; Use BioRaptr to dispense into two sets of Aurora black, clear bottom high base 1536-well plates 2; Compounds; 23 nL; Use Pin Tool (Wako) to transfer DMSO control and library compounds in DMSO 3; Incubate; >30 min 4a; Reagent; 2 uL of 50 uM nitrocefin [16.7 uM final] to one set of assay plates 4b; Reagent; 2 uL of 150 uM meropenem [50 uM final] to second set of assay plates 5a; Incubate; 15 min 5b; Incubate; 30 min 6a; Detector; Absorbance at 485 nm (bandwidth = 5 nm, 25 flashes/well) on Tecan Infinity 6b; Detector; Absorbance at 300 nm (bandwidth = 5 nm, 25 flashes/well) on Tecan Infinity NOTES (numbers refer to sequence above) 1; Column 1 of each plate received assay buffer without enzyme and columns 2-48 received enzyme for a final assay concentration of 2 nM. 2; Control plate contained DMSO in columns 1, 2, 3, and 4. 3; Compound interaction with enzyme. 4; Nitrocefin and meropenem substrates were prepared in the same assay buffer as step 1 for a final assay concentration of 16.7 uM and 50 uM, respectively, and added to all wells across respective sets of assay plates. 5; Default reader settings were applied for absorbance read at 485 nm (nitrocefin) or 300 nm (meropenem), bandwidth = 5 nm, 25 flashes/well. References: Inglese J, Shamu CE, Guy RK. 2007. Reporting data from high-throughput screening of small-molecule libraries. Nat Chem Biol. doi:10.1038/nchembio0807-438 Yasgar A, Shinn P, Jadhav A, Auld D, Michael S, Zheng W, Austin CP, Inglese J, Simeonov A. 2008. Compound Management for Quantitative High-Throughput Screening. J Lab Autom 13:79 - 89. doi:10.1016/j.jala.2007.12.004
(Quantitative high-throughput screening tests each substance at several concentrations.)
Take `OCc1cccc(-c2ccc3ncc(Nc4cccc(F)c4)n3n2)c1`: the Potency result is “inactive”.

As to `CN(C)C1CCN(c2nc(-c3ccncc3)nc3c2CNC3)C1` (stereo unspecified), the Potency result was “inactive”.

In the case of `COc1ccccc1CCC(=O)NCc1nnc2ccc(-c3ccc(C)cc3)nn12`, the Potency result was “inactive”.

Turning to `Cc1cccc(C(=O)N2CC[C@@H](NC(=O)c3cnccn3)[C@H](O)C2)n1`, the Potency entry is “inactive”.

As to `O=C(Nc1ccccc1)O[C@@H]1CO[C@H]2[C@@H]1OC[C@@H]2NS(=O)(=O)c1cccc2cccnc12`, the Potency entry was “inactive”.

As for `O=C(Cc1c[nH]c2ncc(-c3ccc(Cl)cc3)cc12)NCc1cccnc1`, the Potency result is “inactive”.

With `O=C1Cc2c(-c3cccc(O)c3)n[nH]c2CN1CC1CC1`, the Potency entry was “inactive”.

For the compound `Cc1cc(Cn2cc3c4c(cccc42)[C@H](CC(C)C)N[C@H](C(=O)N2CCN(C)CC2)C3)no1`, the Potency result is “inactive”.

For the compound `Cc1oc(C(O)c2cccc(O)c2)nc1C(=O)Nc1ccc2[nH]c(=O)oc2c1` (stereo unspecified), the Potency entry is “inactive”.

In the case of `C[C@@H]1CN(C(=O)Cn2ccc(=O)[nH]c2=O)C[C@@]1(O)C1CCC1`, the Potency result is “inactive”.

Consider `CC(C)(O)C#Cc1ccc(C(=O)N2CCC(O)(c3ccccn3)CC2)cc1`, for which the Potency result is “inactive”.

In the case of `c1ccc(-c2nnc3ccc(NC4CCC4)nn23)nc1`, the Potency entry is “inactive”.

With `c1csc(CN2Cc3[nH]cnc3C[C@H]2c2nc(-c3ccc4c(c3)OCO4)no2)c1`, the Potency result is “inactive”.

`O=C(NCc1cc2n(n1)CCN(C1CCCCC1)C2)c1cnn2ccccc12`: the Potency entry is “inactive”.

On to `Cc1ccc(C2(O)CCN(C(=O)c3cnn4cc(CCO)cnc34)CC2)nc1`, for which the Potency entry was “inactive”.

Consider `COc1ccccc1-n1cc(C(=O)NC[C@@H]2C[C@H](F)CN2)cn1`, for which the Potency entry is “inactive”.

`O=C(O)[C@]12CCCN[C@@H]1CCN(Cc1ccc(-c3ccccn3)cc1)C2`: the Potency entry was “inactive”.

With `Cc1cccc(CN2CCCC3(CCN(Cc4cccc(O)c4)C3)C2)c1` (stereo unspecified), the Potency result is “inactive”.

Turning to `CC(C)NC(=O)C[C@@H]1C[C@H]2O[C@H](CNCc3ccccc3Cl)[C@@H](O)[C@H]2O1`, the Potency entry was “inactive”.

As to `CCCc1cc(C(=O)N[C@@H]2COCC[C@H]2Oc2ccc(C(=O)O)cc2)n[nH]1`, the Potency result is “inactive”.

Turning to `Cc1ccccc1C1CCCN1Cc1ncccc1C(=O)O` (stereo unspecified), the Potency is 13.4 µM (active).

For the compound `N[C@@H]1CCN(Cc2ccccc2OCc2ccc(Cl)cc2)C[C@H]1O`, the Potency result is “inactive”.

`CC(C)=CC(=O)N1CC[C@H](NC(=O)Nc2ccc(F)cc2F)[C@H]1C(=O)N[C@@H](Cc1cccs1)C(N)=O`: the Potency entry was “inactive”.

For `COCCOc1ncccc1-c1noc([C@@H]2CCCN2CC(C)(C)C)n1`, the Potency result was “inactive”.

Regarding `O=C(c1ccc2ncccc2c1)N1CCC2(CC1)Nc1ccccc1NC2=O`, the Potency entry is “inactive”.

`CC(C)C[C@@H]1N[C@H](C(=O)NCCOc2ccccc2)Cc2c[nH]c3cccc1c23`: the Potency entry was “inactive”.

`CCC(C)NC(=O)CC1Sc2ncccc2N(C)C1=O` (stereo unspecified): the Potency entry was “inactive”.

For the compound `COc1cccc(NC(=O)O[C@@H]2CC[C@]3(C)C(CC[C@@H](O)[C@H]3CC(=O)N3CCCC3)[C@]2(C)CO)c1` (stereo partly specified), the Potency result was “inactive”.

Regarding `CC1=C[C@@H](CNC(=O)c2ccc(F)cc2)[C@H](C(C)C)C[C@H]1CC(=O)N1CCN(C)CC1`, the Potency result is “inactive”.

Turning to `Cc1cnn(Cc2cc(C(=O)N3CCCCCC3c3nnc(-c4ccccc4)o3)no2)c1` (stereo unspecified), the Potency entry was “inactive”.

In the case of `O=C(Nc1ccccc1)O[C@@H]1CO[C@H]2[C@@H]1OC[C@@H]2NC(=O)c1ccc(C(F)(F)F)cc1`, the Potency entry was “inactive”.

On to `CCCN(CC1CCOC1)C(=O)Nc1cccc(F)c1C` (stereo unspecified), for which the Potency result is “inactive”.

Regarding `CS(=O)(=O)N1CC(C(=O)Nc2ccc(N3CCOCC3)cc2)C2(CCCCC2)C1` (stereo unspecified), the Potency entry is “inactive”.

`Cc1ccc(CN2CC[C@@H](CO)N(C)c3cccnc3C2)s1`: the Potency result was “inactive”.

Regarding `O=C(c1cc(-c2ccc(O)cc2)n[nH]1)N1CCCC(CCc2ccc(F)cc2)C1` (stereo unspecified), the Potency entry was “inactive”.

Turning to `Cc1ccc(CN2CC[C@@H]3[C@H]2C(=O)NC[C@H](CCC(=O)N2CC[C@@H](O)C2)N3C)cc1`, the Potency entry was “inactive”.

Turning to `CC[C@H]1CN(C(=O)Nc2cccc(C(F)(F)F)c2)CC[C@H]1CC(=O)NC1CC1`, the Potency entry was “inactive”.

For `COc1ccc(-c2nnc3n2CCN(C(=O)C(C)(C)C)C3)cc1`, the Potency entry is “inactive”.

For `NCCc1cccc(CN2CCCC(COc3ccccc3F)C2)c1` (stereo unspecified), the Potency entry is “inactive”.

As for `O=C(NCc1nc(-c2ccncc2)n[nH]1)[C@H]1CCC[C@H](O)C1`, the Potency entry is “inactive”.

For the compound `O=C(Cn1ccn2nc3c(c2c1=O)CCCC3)NCc1ccc2c(c1)OCO2`, the Potency result was “inactive”.

As to `COc1ccc(CC2(CO)CCN(c3nccc(N)n3)CC2)cc1`, the Potency entry was “inactive”.

`O=[S+]([O-])(c1cccnc1)N1CCNc2cnc(Nc3ccc(-n4ccnc4)cc3)nc2C1`: the Potency entry was “inactive”.

Take `Cc1ccc2c(C)c(C(=O)N3CC(OCc4ccccc4F)C3)oc2c1`: the Potency entry is “inactive”.

For `CCc1noc([C@@H]2CC(F)(F)CN2C(=O)c2ccoc2C)n1`, the Potency result was “inactive”.

As for `CN1C[C@H](C(=O)NCc2ccccc2)C[C@H]1c1cccc(C(F)(F)F)c1`, the Potency result was “inactive”.

For the compound `Cc1cc(C(=O)N[C@@H]2CCC[C@@H](C(=O)N3CCN(C)CC3)CC(=O)N(C)C2)no1`, the Potency entry is “inactive”.

Turning to `CC(C)(C)CC(=O)N1CC[C@H]2CC(=O)N(Cc3cccnc3)CC[C@H]2C1`, the Potency entry was “inactive”.

On to `CC[C@H]1CN(C(C)=O)CC[C@H]1CC(=O)NC(C)C`, for which the Potency entry is “inactive”.

Turning to `O=C(NCc1ccc2c(c1)OCO2)C1CCN(c2cn[nH]c(=O)c2)C1` (stereo unspecified), the Potency entry is “inactive”.

Consider `COc1ccc(-c2cc(N3CCCN(C(=O)c4cnccn4)CC3)n[nH]2)cc1`, for which the Potency result was “inactive”.

For the compound `O=C(C[C@@H]1CCNC[C@@H]1Cc1cc(CC2CCCCC2)on1)NC1CC1`, the Potency result is “inactive”.

With `O=C(O)C[C@@H]1CCN(C(=O)c2ccco2)C[C@@H]1CCN1CCOCC1`, the Potency entry is “inactive”.

Regarding `O=C(O)CCCC(=O)N1CCN2C(=O)c3cc(-c4ccco4)ccc3NC(=O)[C@@H]2C1`, the Potency result was “inactive”.

Take `COc1nc2c(cc1CNC(=O)C1CCOC1)C(=O)N(CCc1ccccn1)C2` (stereo unspecified): the Potency entry is “inactive”.

Turning to `O=C(c1ccc(N2CC3CC(C2)[C@H]2CCCC(=O)N2C3)nc1)N1CCN(c2cccc(Cl)c2)CC1` (stereo partly specified), the Potency entry is “inactive”.

Consider `CN1CCOc2c(C(=O)NCc3cccnc3)cc(-c3ccccc3O)cc21`, for which the Potency result was “inactive”.

Regarding `COCCNC(=O)c1ccc2c(c1)N(C)C(CC(=O)Nc1ccc(N)nc1)CO2` (stereo unspecified), the Potency entry is “inactive”.

On to `CS(=O)(=O)N1CCC(C2CCN(C(=O)Cc3cccc(F)c3)C2)CC1` (stereo unspecified), for which the Potency result was “inactive”.

For `CCNC(=O)[C@@H]1C[C@H](NC(=O)c2ccccc2)CN1Cc1scnc1C`, the Potency entry is “inactive”.

Regarding `COc1ccc(CC(=O)N2CC(CO)C3(CCNCC3)C2)cc1` (stereo unspecified), the Potency result is “inactive”.
